PubChem BioAssay (NCATS)
Records with an inconclusive call do not appear. Where a call stands in place of a potency, no number is given. The source made the active and inactive calls. Calls follow the shape of the dose curve; as a rule, active = well fitted curve in the direction sought with a large enough effect; inconclusive = small, poorly fitted or top-dose-only effect, or another doubt; inactive = no such curve, though single readings can be large; an effect the other way counts as inactive or inconclusive.

Experiments:
[1] = qHTS of pediatric cancer cell lines to identify multiple opportunities for drug repurposing: Primary screen for control Hh wild type fibroblast cells (AID 1347106);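 also: series mostly up to about 46 µM; a drop in luminescence marks cytotoxicity and a rise apparent proliferation; nearly all actives have a fitted effect of over 55% in size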
How it was run: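 Cells (500-1,000/well) in growth media were settled 5 h at 37 degrees C, then given compounds for 48 h. Viability was read as CellTiter-Glo luminescence. Primary runs used MIPE at 11 points (0.78 nM-46 µM) and NPC at 8 points (0.59 nM-46 µM); follow-ups used 11 points.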

[2] = qHTS of pediatric cancer cell lines to identify multiple opportunities for drug repurposing: Primary screen for Rh30 cells (AID 1347107); also: series mostly up to about 46 µM; nearly all actives have a fitted effect of over 75% in size
How it was run: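 Viability after 48 h compound treatment at 37C, 500-1,000 cells/well, read as ATP luminescence with CellTiter-Glo. Primary screens used 11-point (MIPE, 0.78 nM-46 µM) or 8-point (NPC, 0.59 nM-46 µM) final concentrations; follow-up screens used 11-point dilutions.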

[3] = qHTS of pediatric cancer cell lines to identify multiple opportunities for drug repurposing: Primary screen for Rh41 cells (AID 1347108); also: nearly all actives have a fitted effect of over 70% in size; also: potency is read from the fitted curve at half-maximal effect
How it was run: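 CRCs from 8- or 11-point titrations (lowest final 0.59 nM NPC, 0.78 nM MIPE). Cell viability: CellTiter-Glo after 48 h incubation, 15 min room-temperature development, luminescence imaging.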

SMILES | Potency [1] | Potency [2] | Potency [3]
NNCCc1ccccc1 | inactive | inactive | inactive
CCCCNc1cc(C(=O)O)cc(S(N)(=O)=O)c1Oc1ccccc1 | inactive | inactive | inactive
Clc1cccc(Cl)c1NC1=NCCN1 | inactive | inactive | inactive
N[C@@H]1CONC1=O | inactive | inactive | inactive
c1ccc(-c2nn3c(c2-c2ccnc4cc(OCCN5CCOCC5)ccc24)CCC3)nc1 | inactive | inactive | inactive
CC(C)(C)NCC(O)c1ccc(O)c(CO)c1 (stereo unspecified) | inactive | inactive | inactive
O=C1CCC(N2C(=O)c3ccccc3C2=O)C(=O)N1 (stereo unspecified) | inactive | inactive | inactive
COc1ccc2c3n(c(=NC(=O)c4cccnc4)nc2c1OC)CCN3 | inactive | inactive | 0.935 µM (active)
NS(=O)(=O)c1cc2c(cc1Cl)NC=NS2(=O)=O | inactive | inactive | inactive
Cc1cc(SCc2sc(-c3ccc(C(F)(F)F)cc3)nc2C)ccc1OCC(=O)O | inactive | inactive | 
COc1ccc([C@@H]2CC(=O)c3c(O)cc(O[C@@H]4O[C@H](CO[C@@H]5O[C@@H](C)[C@H](O)[C@@H](O)[C@@H]5O)[C@@H](O)[C@H](O)[C@@H]4O)cc3O2)cc1O | inactive | inactive | inactive
c1ccc([C@H]2CN3CCSC3=N2)cc1 | inactive | inactive | inactive
Cc1cccc(-c2[nH]c(C(C)(C)C)nc2-c2ccc3nccnc3c2)n1 | inactive | inactive | 2.96 µM (active)
CNC(=O)c1ccc(N2C(=S)N(c3ccc(C#N)c(C(F)(F)F)c3)C(=O)C2(C)C)cc1F | inactive | inactive | inactive
